Seven compounds from PubChem BioAssay AID504389 (National Center for Advancing Translational Sciences (NCATS), 2011) can be followed below.

The structures appear in SMILES notation. Results filed as inconclusive are left out. Where a call stands in place of a potency, no number is given. Active and inactive are the calls of the source. The call rests on the fitted dose curve; in most records, active means well fitted curve in the direction sought with a large enough effect; inconclusive means small, poorly fitted or top-dose-only effect, or effect the other way, or another doubt; inactive means no such curve, though single readings can be large or run the other way.

The target of this test is Thyrotropin receptor (Homo sapiens) (UniProt P16473). In words: qHTS Assay for Antagonists of the Thyroid Stimulating Hormone Receptor: SAR for Probe. As to conditions: HEK293-TSHR, TSH-stimulated cAMP HTRF, 2 h; series mostly up to 57.5 µM. From the text: TSH is an alpha/beta heterodimeric glycoprotein hormone secreted from the anterior pituitary gland which belongs to the glycoprotein hormone family. The actions of TSH are mediated by a seven-transmembrane receptor, which upon TSH binding couples preferentially to the G-alpha (s) protein (Gs), resulting in activation of adenylate cyclase and increase in cyclic adenosine 3', 5' monophosphate (cAMP). The TSH receptor (THSR) is mainly expressed in thyroid follicular cells and regulates their growth and function. This cell based assay was conducted on a TSHR transfected HEK 293 cell line, measuring cAMP stimulation using antibody-based Homogeneous Time Resolved Fluorescence (HTRF). Our goal is to identify small molecules that will inhibit (antagonize) the thyroid-stimulating hormone receptor (TSHR), a member of the 7 transmembrane-spanning receptor (7TMR) family of cell surface receptors. TSHR-mediated hyperthyroidism is important in thyroid pathology. The development of small molecule antagonists of TSHR may lead to therapeutic approaches for TSHR-mediated hyperthyroidism caused by constitutively activating mutations or stimulating auto-antibodies associated with Graves' disease. Graves' disease is the leading cause of hyperthyroidism and is caused by autoantibodies that stimulate TSHR (TsAbs) causing thyroid growth and unregulated overproduction of thyroid hormones and existing treatments have liabilities (agranulocytosis). In addition, TSHRs are known to be expressed in multiple extrathyroidal tissues including bone, brain, kidney, testis, fat and cells of the immune system but the role of the TSHR in these tissues is not clear. Therefore, TSHR antagonists/inverse agonists could be used as probes of extrathyroidal TSHR function. Finally, TSHR inverse agonists, which are a subclass of antagonists that inhibit agonist-independent (or basal or constitutive) TSHR signaling, could be used to inhibit TSH-independent signaling in patients with recurrent or metastatic thyroid cancer who are receiving thyroid hormone to suppress TSH. The present assay presents confirmation data for analogues of series of interest in the primary screening assay.
Sequence of Thyrotropin receptor (Homo sapiens) (P16473 whole entry, looked up): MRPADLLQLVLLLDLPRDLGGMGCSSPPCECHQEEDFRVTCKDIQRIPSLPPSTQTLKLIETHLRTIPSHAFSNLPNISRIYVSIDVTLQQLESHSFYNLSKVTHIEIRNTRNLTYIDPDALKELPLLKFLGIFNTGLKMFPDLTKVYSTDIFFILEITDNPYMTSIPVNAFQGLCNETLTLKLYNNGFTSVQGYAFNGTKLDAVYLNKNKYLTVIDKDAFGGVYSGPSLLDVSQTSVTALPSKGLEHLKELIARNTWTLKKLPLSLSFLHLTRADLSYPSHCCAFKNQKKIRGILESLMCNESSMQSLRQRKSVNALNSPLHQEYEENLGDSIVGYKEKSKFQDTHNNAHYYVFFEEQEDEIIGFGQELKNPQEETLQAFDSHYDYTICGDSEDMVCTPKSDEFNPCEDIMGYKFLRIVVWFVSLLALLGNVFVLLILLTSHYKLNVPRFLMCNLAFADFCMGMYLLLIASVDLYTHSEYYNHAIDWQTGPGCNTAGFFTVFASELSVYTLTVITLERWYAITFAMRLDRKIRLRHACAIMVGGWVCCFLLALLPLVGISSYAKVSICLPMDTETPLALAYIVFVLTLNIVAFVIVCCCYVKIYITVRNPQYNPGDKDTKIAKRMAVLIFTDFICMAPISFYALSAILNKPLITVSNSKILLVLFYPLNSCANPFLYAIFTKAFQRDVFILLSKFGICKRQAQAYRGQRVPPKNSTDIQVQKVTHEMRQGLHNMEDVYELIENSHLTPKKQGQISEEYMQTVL
An anti cAMP antibody contains a fluorescent cryptate tag (excitation 337 nm; emission 620 nm) and the acceptor is cAMP-d2 (excitation 620 nm; emission 665 nm). When antibody and cAMP-d2 interact and are excited by a 337 nm light, a FRET occurs resulting in emission at 665 nm. The assay is competition between cAMP-d2 and cAMP (from the cell lysate). The homogeneous protocol allows for one step dispense after stimulation that is automation friendly. Step, Parameter, Value, Description 1, Cells, 3 uL, 2000 TSHR freshly harvested cells/well 1536 TC treated White solid bottom plate (Cells resuspended in 10 mM HEPES buffered HBSS and 70 uM RO 20-1724) 2, Compound, 23 nL, Libraries and controls 3, Compound, 1 uL, EC80 TSH (4 nM final) 4, Time, 2 hours, 37C 5, Reagent, 2 uL, cAMP antibody diluted 1:20 in lysis buffer 6, Time, 30 minutes, Room temperature 7, Detector, HTRF settings, Viewlux
In the case of `COc1ccc(C2Nc3ccccc3C(=O)N2Cc2ccc3c(c2)OCO3)cc1COc1c(C)cc(NC(C)=O)cc1C` (configuration not stated), the Potency result was “inactive”.
The same measure for `Cc1cccc(C)c1OCc1cccc(C2Nc3ccccc3C(=O)N2Cc2ccco2)c1` (configuration not stated): 32.6 µM (active); for `COc1ccc(C2Nc3ccccc3C(=O)N2Cc2ccco2)cc1COc1c(C)cc(NC(C)=O)cc1C` (configuration not stated): 36.6 µM (active); for `COc1ccc(C=O)cc1COc1ccc(NC(C)=O)cc1`: “inactive”.
Next, `COc1ccc(CN2C(=O)N(c3ccccc3)C(=O)C2c2ccccc2)cc1COc1ccc(NC(C)=O)cc1` (configuration not stated): “inactive”; `Nc1ccccc1C(=O)NCc1ccco1`: “inactive”; `O=c1c2ccccc2nc(-c2ccccc2O)n1Cc1ccccc1`: “inactive”.
